Drawing on PubChem BioAssay AID1347041 (National Center for Advancing Translational Sciences (NCATS), 2019), this text covers activity change for 71 compounds.

“And” between values parts separate entries of the source, which are not always exact repeats. Equal values may be shown once. Among all 480,000 compounds or so, about 740 (0.15%) were called active. This is one part of a sample in which actives are shown more often than they occur. Rule as the data show it: active = activity change below about -30%; inconclusive = mostly about -25% to -30%; inactive = weaker than that. Some structures have more than one record in an assay (separate samples or runs), and their calls can disagree.

For this experiment, the target named is L-lactate dehydrogenase A chain (Homo sapiens) (UniProt P00338). The experiment can be described thus: qHTS assay for inhibitors of human lactate dehydrogenase.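 Also: values are at about 110 or 230 µM; plate controls were DMSO wells for no effect and wells without enzyme for full effect.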 The note with it: purified LDHA, NADH/diaphorase-resazurin fluorescence; stronger effect = lower value. The gist of the method: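 Remaining NADH was detected by diaphorase (0.133 mg/mL) converting 37 µM resazurin to fluorescent resorufin, read at 0 and 20 minutes. The preceding 5-minute room-temperature reaction used 2 nM LDHA, 0.2 mM sodium pyruvate and 0.06 mM NADH at pH 7.4.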
A general note: Quantitative high-throughput screening tests each substance at several concentrations.
Regarding `CC(N)c1cccc([N+](=O)[O-])c1` (stereo unspecified), the activity change was 8.12% (inactive). In the case of `CCc1nn2c(=O)cc(CN(CC)Cc3ccc(OC)cc3)nc2s1` it was 0.31% (inactive); in that of `CCN(c1ccccc1)c1nnc(NC(=O)Nc2ccccc2OC)s1`, -2.61% (inactive). In the case of `COc1cccc(CNC(C)C(=O)Nc2ccc(S(=O)(=O)N3CCCC3)cc2)c1` (stereo unspecified), the activity change is -0.452% (inactive). Consider `O=C1C2C3C=CC(C3)C2C(=O)N1c1ccc(S(=O)(=O)Nc2nccs2)cc1` (stereo unspecified), for which the activity change was -9.54% (inactive). Consider `CC(=O)Nc1cccc(NC(=O)c2nc(-c3ccccc3)oc2C)c1`, for which the activity change was -3.27% (inactive). `Cc1ccc(NC(=O)CN(C)C(=O)c2nc(-c3ccccc3)oc2C)cc1`: the activity change is -4.78% (inactive).

For `Fc1cccc(Cl)c1CNc1ccc(Cl)cc1`, the activity change is 11.8% (inactive). Take `O=C(CCC1NC(=O)c2ccccc2NC1=O)NC1CCCC1` (stereo unspecified): the activity change was -4.57% (inactive). Then `O=[N+]([O-])c1cc(S(=O)(=O)Nc2ccccc2NS(=O)(=O)c2cccs2)ccc1Cl`, with 13.9% (inactive); and `CCN(CC(=O)N(C)C)Cc1ccc(F)c2cccnc12`, with 0.454% (inactive); and `CN(C(=O)c1cnc(N2CCOCC2)c2ccccc12)C1CCCCC1`, with 3.81% (inactive).

For `O=S(=O)(Cc1nnnn1-c1ccc(Br)cc1)c1ccc(F)cc1`, the activity change was -2.83% (inactive). As for `O=C1CN(CC(=O)Nc2c(Cl)cc(Cl)cc2Cl)CCN1`, the activity change was -9.74% (inactive). Consider `Cc1nn(CC(=O)Nc2ccc3c(c2)nc2n3CCN(C)C2)c(=O)c2ccccc12`, for which the activity change is 2.93% (inactive). Take `Cc1cc2nc(/C(C#N)=C/c3ccccc3)[nH]c2cc1C`: the activity change was 9.89% (inactive). As to `COCCN1C(=O)C(=O)/C(=C(/O)c2ccc3c(c2)OCCO3)C1c1cccc(O)c1` (stereo unspecified), the activity change is 9.53% (inactive).

As to `O=C(O)C(Br)Cc1ccc(Cl)cc1Cl` (stereo unspecified), the activity change is 27.6% (inactive). Consider `CCCCOc1ccc(C(=O)NO)cc1`, for which the activity change was 12.4% (inactive). Turning to `O=C(C(c1ccccc1)N1CCN(S(=O)(=O)c2cccs2)CC1)N1CCCCC1` (stereo unspecified), the activity change was 1.33% (inactive). On to `N=C(N)CCl`, for which the activity change is 0.754% (inactive). In the case of `COC(=O)c1cc(NCC(=O)N2CCNC2=O)ccc1Cl` it was -2.4% (inactive). With `CCCNC(=O)C(C)NC(=O)COc1ccccc1NC(C)=O` (stereo unspecified), the activity change is -1.76% (inactive). In the case of `CC(C)(C)c1ccc(/C=N/NC(=O)c2ccccc2)cc1` it was 12.2% (inactive); in that of `O=C(N/N=C/c1ccccc1OCCOc1ccc([N+](=O)[O-])cc1)Nc1ccccc1`, -7.59% (inactive). Then `O=C(c1n[nH]c(=O)c2ccccc12)N1CCN(S(=O)(=O)c2ccccc2F)CC1`, with 12.5% (inactive); and `Cc1ccc(-c2nc(=N)sn2Cc2ccccc2)cc1`, with -80.9% (active); and `CSc1ccc(Cl)c(C(=O)OCC(=O)N2CCNC2=O)c1`, with -5.09% (inactive). Regarding `O=C(NC1CCCC1)c1nc(-c2cccc3[nH]ccc23)no1`, the activity change is -3.9% (inactive). Take `CC(C)(C)n1nc(N)c2cc([N+](=O)[O-])ccc21`: the activity change is -0.323% (inactive). In the case of `CCN(CC)S(=O)(=O)c1ccc(C)c(NC(=O)COc2ccc(Br)cc2Cl)c1` it was -4.43% (inactive); in that of `COc1cccc(-c2c(NC(=O)c3ccc(Cl)cc3)oc3ccccc3c2=O)c1`, -5.8% (inactive).

`CCCn1nc(C(=O)N(C)Cc2ccc(OCC)cc2)c2ccccc2c1=O`: the activity change was -4.2% (inactive). Then `Cc1ccc(OCC(=O)OCc2cc(=O)n3nc(C4CC4)sc3n2)cc1`, with -4.61% (inactive); and `O=C(Nc1ccc(N2CCOCC2)cc1)c1ccc2c(c1)S(=O)(=O)c1ccccc1C2=O`, with 0.869% (inactive); and `CCc1n[nH]c(=S)n1/N=C/c1c[nH]c2ccc(Br)cc12`, with -11% (inactive). With `O=C(O)c1c(Br)c(Br)c(Br)c(Br)c1C1c2ccc(O)cc2Oc2cc(O)ccc21`, the activity change was -47.5% (active).

In the case of `O=C(NCc1nc(-c2ccc(Cl)cc2)no1)c1cc2ccccc2o1`, the activity change is 0.842% (inactive). As for `CCN(CC)CCNC(=O)c1ccc2nc(C)c(C)nc2c1`, the activity change was 1.31% (inactive).

In the case of `COc1ccc(NC(=O)c2cnn3c2NC(C(=O)O)=CC3c2ccc(F)cc2)cc1` (stereo unspecified), the activity change was 18.2% (inactive).

On to `CC(=O)c1ccccc1NC(=O)c1ccccc1Cc1ccccc1`, for which the activity change was -24.1% (inactive). Then `Cc1nc(-c2ccc(F)cc2)c(CC(=O)N2CCN(S(=O)(=O)c3ccc(F)cc3)CC2)s1`, with 7.31% (inactive) and -4.86% (inactive); and `Cc1ccc(S(=O)(=O)N2CCN(C(=O)Cc3sc(C)nc3-c3ccc(F)cc3)CC2)c(C)c1`, with 1.74% (inactive) and -33% (active). Consider `COc1ccc(NC(=O)CN(C)C(=O)c2nc(-c3ccccc3)oc2C)cc1`, for which the activity change is 7.53% (inactive).

`CCOc1ccccc1NC(=O)Cn1c2ncccc2c(=O)n1-c1ccc(C)c(C)c1`: the activity change was -10% (inactive). As for `O=C(O)C(Sc1nc(-c2ccccc2)cc(C(F)(F)F)n1)c1ccccc1` (stereo unspecified), the activity change is 13.5% (inactive). Then `c1coc(CNc2ccc3c(c2)ncn3C2CCCCC2)c1`, with 13.3% (inactive); and `Cc1nc(-c2ccc(F)cc2)c(CC(=O)Nc2cc(S(=O)(=O)N3CCCCC3)ccc2C)s1`, with -0.452% (inactive); and `Cc1cc(Nc2ccccc2)n2nc(Cc3ccc(Cl)cc3)nc2n1`, with -32.3% (active). Take `O=C(OCc1ncc(-c2ccccc2)o1)c1c(F)cccc1Cl`: the activity change is -4% (inactive). `CCN(CC(=O)NCc1cccs1)C(=O)c1cccc(S(=O)(=O)N(C)c2ccc(C)cc2)c1`: the activity change is 2.57% (inactive). Take `Cc1cccc(/C=C/C(=O)c2cccs2)c1`: the activity change is 7.28% (inactive). For the compound `Cc1[nH]c2ccccc2c1C(=O)C(C)Sc1ccc2c(c1)OCCCO2` (stereo unspecified), the activity change was 7.43% (inactive).

For `Cc1nc2nc(CN)nn2c(C)c1CCC(=O)NC1CCCCC1`, the activity change is 10.1% (inactive).

Turning to `CC(=O)[C@@H]1SC(N)=C(C#N)[C@H]1c1cccs1`, the activity change was 12.5% (inactive). In the case of `c1ccc(COc2ccc(CNc3ccccc3)cc2)cc1`, the activity change was -2.65% (inactive). `O=C(CSc1nnnn1C1CCCC1)N1CCCC1c1ccc2c(c1)OCCCO2` (stereo unspecified): the activity change is -4.78% (inactive).

With `Cc1c(C(N)=O)[n+](=O)c2ccccc2n1[O-]`, the activity change was -7.73% (inactive).

`Cc1c(C(=O)C(=O)NC(C)c2ccccc2)c2ccccc2n1C` (stereo unspecified): the activity change is -3.86% (inactive). For `CCN(CC)S(=O)(=O)c1ccc(C)c(NS(=O)(=O)c2cccc(C#N)c2)c1`, the activity change was -34.7% (active).

In the case of `O=C1CCCC2=C1C(c1ccc(C(=O)O)cc1)c1c([nH]n(-c3ccccc3)c1=O)N2` (stereo unspecified), the activity change is 14.2% (inactive). As to `COCCCN(C)Cc1cccc(OC)c1`, the activity change is -1.41% (inactive). Then `CN(Cc1ccc(Cl)cc1)C(=O)Cn1nnn(-c2cccs2)c1=O`, with -0.86% (inactive); and `COc1ccc(CNS(=O)(=O)c2ccc(-c3ccc(=O)[nH]n3)s2)cc1`, with -1.99% (inactive); and `O=C(N/N=C/c1ccccc1Cl)c1ccc(Cl)s1`, with 5.95% (inactive). In the case of `CC1(C)CC(N2CCN(C(c3ccccc3)c3ccccc3)CC2)=CC(=[N+]2CCCCC2)C1`, the activity change is -64.6% (active).

Take `Cc1ccc(C)c(N2CCN(C(=O)CCS(=O)(=O)c3cccc4nsnc34)CC2)c1`: the activity change is 0.345% (inactive).

Regarding `CC(C)(C)C(=O)N1CCC(C(=O)N2CCC(c3nc4ccccc4o3)CC2)CC1`, the activity change was 0.769% (inactive). Consider `O=C(CCc1nc(-c2ccccc2)no1)N1CCc2sccc2C1c1cccs1` (stereo unspecified), for which the activity change is 9.21% (inactive). Then `O=C(COc1ccccc1F)Nc1ccc(C(=O)OCc2cc(=O)n3nc(C4CC4)sc3n2)cc1`, with 0.0167% (inactive). As for `Cn1c(=O)n(C)c2cc(SCc3ccco3)c(NC(=O)c3ccc(C(C)(C)C)cc3)cc21`, the activity change was -5.57% (inactive).
